For some assays here: Potency and affinity values are given separately.

Common to all, as to design: scale not given: direction of the effect not stated beside the values
In experiment [1] the target is Protein translocase subunit SecA (Escherichia coli (strain K12)) (UniProt P10408). The experiment in a line: Assay to Identify E. coli SecA ATPase Inhibitors. Format: functional. Conditions: 30 µM.
Experiment [2] has as its target T1, Ubiquitin-activating enzyme e1, putative (Leishmania donovani (strain BPK282A1)) (UniProt E9BSI1).
T1 sequence (whole entry): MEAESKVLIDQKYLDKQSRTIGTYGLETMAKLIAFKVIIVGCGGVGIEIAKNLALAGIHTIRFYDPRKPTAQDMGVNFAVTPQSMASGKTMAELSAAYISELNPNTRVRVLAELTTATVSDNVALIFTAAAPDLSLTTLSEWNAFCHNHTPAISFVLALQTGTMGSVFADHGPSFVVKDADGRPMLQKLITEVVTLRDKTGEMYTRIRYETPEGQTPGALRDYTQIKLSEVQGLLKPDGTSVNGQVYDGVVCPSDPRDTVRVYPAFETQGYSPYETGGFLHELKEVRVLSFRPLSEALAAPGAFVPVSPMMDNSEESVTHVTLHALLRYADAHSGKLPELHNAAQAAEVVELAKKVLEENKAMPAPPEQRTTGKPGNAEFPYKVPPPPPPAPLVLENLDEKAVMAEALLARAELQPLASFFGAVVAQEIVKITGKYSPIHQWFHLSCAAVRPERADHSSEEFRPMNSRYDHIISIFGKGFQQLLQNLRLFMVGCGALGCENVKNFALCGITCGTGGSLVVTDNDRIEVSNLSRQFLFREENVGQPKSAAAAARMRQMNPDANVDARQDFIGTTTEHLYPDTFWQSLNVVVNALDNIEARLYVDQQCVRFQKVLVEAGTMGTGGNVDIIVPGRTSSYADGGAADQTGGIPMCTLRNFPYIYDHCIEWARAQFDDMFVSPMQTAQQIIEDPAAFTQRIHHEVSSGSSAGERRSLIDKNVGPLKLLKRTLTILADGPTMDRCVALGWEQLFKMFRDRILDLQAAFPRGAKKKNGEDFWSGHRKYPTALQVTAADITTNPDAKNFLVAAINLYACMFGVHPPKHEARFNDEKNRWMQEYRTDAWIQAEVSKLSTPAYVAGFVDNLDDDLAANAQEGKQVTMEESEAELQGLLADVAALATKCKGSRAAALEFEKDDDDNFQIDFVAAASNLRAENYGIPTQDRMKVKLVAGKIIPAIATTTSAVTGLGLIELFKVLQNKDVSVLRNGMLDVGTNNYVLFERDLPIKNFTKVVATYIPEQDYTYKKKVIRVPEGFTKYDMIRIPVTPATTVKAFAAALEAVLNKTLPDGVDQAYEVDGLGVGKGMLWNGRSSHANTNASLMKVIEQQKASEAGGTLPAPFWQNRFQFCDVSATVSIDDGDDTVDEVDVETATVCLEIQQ
Put plainly: Leishmania donovani Ubiquitin Activating Enzyme (LdE1). Format: functional. The note with it: 30 µM.

For experiment [3], the target named is AMP-activated protein kinase, AMPK (Homo sapiens) (UniProt P54646+O43741+P54619+Q9UGJ0+Q9Y478+Q13131+Q9UGI9). Put plainly: AMP-dependent Kinase enzyme assay. An in vitro enzyme assay that detects ADP turnover that is directly proportional to AMPK activity. This uses naive AMPK that is activated during the assay with MK-8722. It counts as functional. Conditions: 30 µM.

Experiment [4] has as its target Sialic acid-binding Ig-like lectin 9 (Homo sapiens) (UniProt Q9Y336). The experiment in a line: Hs-Siglec9 ALPHAscreen SOP 20170721. The note with it: 10 µM. Background: Alpha assays give light when donor and acceptor beads are brought close together.
The next experiment concerns Trypanosoma cruzi. The experiment in a line: Trypanosoma cruzi phosphomannomutase and mannose-1-phosphate guanylyltransferase assay. It counts as functional. Conditions: 10 µM.
Experiment [5] addresses T2, Arginase-2, mitochondrial (Homo sapiens) (UniProt P78540).
T2 sequence (whole entry): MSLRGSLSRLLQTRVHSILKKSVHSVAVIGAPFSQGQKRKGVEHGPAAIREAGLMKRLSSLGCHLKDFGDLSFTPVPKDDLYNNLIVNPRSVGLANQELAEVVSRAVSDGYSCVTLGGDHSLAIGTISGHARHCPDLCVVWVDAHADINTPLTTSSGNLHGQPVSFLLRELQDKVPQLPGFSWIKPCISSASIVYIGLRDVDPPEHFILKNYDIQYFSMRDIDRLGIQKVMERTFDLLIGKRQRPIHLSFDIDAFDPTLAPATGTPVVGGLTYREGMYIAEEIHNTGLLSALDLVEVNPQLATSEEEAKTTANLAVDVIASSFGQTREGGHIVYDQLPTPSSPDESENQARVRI
Put plainly: in vitro enzyme assay to detect the production of urea directly proportional to the activity of Arginase II. Note: in the data most compounds retested in dose-response had high values. Conditions: 33.3 µM. It counts as functional.

Experiment [6] has as its target T3, Proteasome subunit beta (Trypanosoma cruzi) (UniProt O96673).
T3 sequence (whole entry): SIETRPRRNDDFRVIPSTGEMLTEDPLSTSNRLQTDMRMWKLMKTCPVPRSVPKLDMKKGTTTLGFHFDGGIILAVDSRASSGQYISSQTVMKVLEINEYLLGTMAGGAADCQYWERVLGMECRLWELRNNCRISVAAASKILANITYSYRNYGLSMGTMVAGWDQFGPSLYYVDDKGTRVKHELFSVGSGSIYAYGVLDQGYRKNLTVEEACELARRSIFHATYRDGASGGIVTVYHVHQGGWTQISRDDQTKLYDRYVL
The experiment in a line: Trypanosoma cruzi proteasome chymotrypsin-like activity (TcProtChymo) assay. Note: in the data most compounds retested in dose-response had high values. It counts as functional. The note with it: 9.37 µM.

The species named for a further experiment is Homo sapiens. The experiment in a line: To identify inhibition of the IFN signalling (Jak-Stat) pathway via expression of an eGFP reporter gene under the control of an IFN-stimulated response element (ISRE) containing MxA promoter. It counts as functional. Conditions: 30 µM.
For experiment [7], the target named is T4, Tyrosyl-tRNA synthetase, putative (Trypanosoma cruzi (strain CL Brener)) (UniProt Q4DSP6).
T4 sequence (whole entry): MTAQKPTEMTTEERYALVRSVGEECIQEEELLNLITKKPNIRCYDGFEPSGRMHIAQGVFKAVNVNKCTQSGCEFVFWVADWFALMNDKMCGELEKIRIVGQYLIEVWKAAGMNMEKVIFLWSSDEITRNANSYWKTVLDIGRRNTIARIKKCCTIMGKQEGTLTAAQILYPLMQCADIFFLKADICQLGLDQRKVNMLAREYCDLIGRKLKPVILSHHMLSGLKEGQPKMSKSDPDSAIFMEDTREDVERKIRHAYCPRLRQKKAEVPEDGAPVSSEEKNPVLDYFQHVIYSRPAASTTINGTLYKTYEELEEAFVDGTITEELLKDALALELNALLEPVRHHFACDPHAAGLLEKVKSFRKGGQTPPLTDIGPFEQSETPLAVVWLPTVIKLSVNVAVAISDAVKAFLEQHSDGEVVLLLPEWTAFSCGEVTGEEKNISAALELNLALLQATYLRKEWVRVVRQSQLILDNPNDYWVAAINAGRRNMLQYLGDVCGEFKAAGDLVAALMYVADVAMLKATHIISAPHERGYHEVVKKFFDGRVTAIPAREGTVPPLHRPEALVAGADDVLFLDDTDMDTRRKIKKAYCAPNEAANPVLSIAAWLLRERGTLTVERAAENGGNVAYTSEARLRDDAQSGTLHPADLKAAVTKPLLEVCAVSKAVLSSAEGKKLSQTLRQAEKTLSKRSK
Put plainly: Trypanosoma cruzi tyrosyl tRNA synthetase (TcYRS) _High Tyrosine SOP. Note: in the data most compounds retested in dose-response had high values. Format: functional. Conditions: 30 µM.

Experiment [8] concerns the target T4, Tyrosyl-tRNA synthetase, putative (Trypanosoma cruzi (strain CL Brener)). The experiment in a line: Trypanosoma cruzi tyrosyl tRNA synthetase (TcYRS) SOP. Format: functional. Conditions: 30 µM.
The target of experiment [9] is Chromo domain-containing protein 1 (Saccharomyces cerevisiae (strain ATCC 204508 / S288c) (Baker's yeast)) (UniProt P32657). The experiment in a line: ScCHD-1 Enzyme Inhibition Assay. Note: in the data most compounds retested in dose-response had high values. It counts as functional. Conditions: 30 µM.
Chain of Chromo domain-containing protein 1 (Saccharomyces cerevisiae (strain ATCC 204508 / S288c) (Baker's yeast)) (P32657 whole entry, the tested form may be a part): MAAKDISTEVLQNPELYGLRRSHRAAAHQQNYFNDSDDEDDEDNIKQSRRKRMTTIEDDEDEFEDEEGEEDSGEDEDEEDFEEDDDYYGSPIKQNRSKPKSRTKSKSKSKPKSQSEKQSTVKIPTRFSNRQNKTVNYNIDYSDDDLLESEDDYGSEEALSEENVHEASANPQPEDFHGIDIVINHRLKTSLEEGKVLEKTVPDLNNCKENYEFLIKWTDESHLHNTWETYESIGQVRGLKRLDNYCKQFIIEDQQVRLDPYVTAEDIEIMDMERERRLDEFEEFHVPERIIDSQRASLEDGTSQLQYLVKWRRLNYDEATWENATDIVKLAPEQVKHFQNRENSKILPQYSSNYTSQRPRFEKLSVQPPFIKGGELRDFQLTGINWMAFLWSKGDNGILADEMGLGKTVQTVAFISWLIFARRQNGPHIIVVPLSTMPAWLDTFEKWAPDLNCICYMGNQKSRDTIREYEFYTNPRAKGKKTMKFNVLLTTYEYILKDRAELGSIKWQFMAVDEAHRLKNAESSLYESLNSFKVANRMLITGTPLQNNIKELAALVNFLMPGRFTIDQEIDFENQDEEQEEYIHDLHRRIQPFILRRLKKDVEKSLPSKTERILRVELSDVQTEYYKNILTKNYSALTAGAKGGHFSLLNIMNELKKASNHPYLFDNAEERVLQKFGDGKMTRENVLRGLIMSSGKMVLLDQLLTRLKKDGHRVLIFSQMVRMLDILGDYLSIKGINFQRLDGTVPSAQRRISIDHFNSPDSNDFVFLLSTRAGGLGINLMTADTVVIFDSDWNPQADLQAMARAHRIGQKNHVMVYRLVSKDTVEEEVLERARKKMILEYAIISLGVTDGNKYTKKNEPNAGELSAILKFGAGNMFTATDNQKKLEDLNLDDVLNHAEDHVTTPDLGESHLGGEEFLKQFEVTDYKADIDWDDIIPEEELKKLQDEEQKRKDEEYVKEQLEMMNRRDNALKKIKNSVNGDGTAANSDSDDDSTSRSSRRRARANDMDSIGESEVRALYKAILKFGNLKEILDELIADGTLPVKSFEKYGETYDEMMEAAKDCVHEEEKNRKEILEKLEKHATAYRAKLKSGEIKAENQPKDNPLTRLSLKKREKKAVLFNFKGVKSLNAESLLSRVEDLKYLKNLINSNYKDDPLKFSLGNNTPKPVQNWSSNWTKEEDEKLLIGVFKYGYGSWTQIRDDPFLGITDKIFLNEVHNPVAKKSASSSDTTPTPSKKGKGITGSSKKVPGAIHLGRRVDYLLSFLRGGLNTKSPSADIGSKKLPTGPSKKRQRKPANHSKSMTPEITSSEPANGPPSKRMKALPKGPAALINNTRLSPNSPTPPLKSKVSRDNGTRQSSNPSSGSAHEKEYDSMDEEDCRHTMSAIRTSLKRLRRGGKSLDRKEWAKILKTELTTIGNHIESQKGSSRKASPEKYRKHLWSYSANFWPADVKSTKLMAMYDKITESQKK

Chain of Protein translocase subunit SecA (Escherichia coli (strain K12)) (P10408 whole entry): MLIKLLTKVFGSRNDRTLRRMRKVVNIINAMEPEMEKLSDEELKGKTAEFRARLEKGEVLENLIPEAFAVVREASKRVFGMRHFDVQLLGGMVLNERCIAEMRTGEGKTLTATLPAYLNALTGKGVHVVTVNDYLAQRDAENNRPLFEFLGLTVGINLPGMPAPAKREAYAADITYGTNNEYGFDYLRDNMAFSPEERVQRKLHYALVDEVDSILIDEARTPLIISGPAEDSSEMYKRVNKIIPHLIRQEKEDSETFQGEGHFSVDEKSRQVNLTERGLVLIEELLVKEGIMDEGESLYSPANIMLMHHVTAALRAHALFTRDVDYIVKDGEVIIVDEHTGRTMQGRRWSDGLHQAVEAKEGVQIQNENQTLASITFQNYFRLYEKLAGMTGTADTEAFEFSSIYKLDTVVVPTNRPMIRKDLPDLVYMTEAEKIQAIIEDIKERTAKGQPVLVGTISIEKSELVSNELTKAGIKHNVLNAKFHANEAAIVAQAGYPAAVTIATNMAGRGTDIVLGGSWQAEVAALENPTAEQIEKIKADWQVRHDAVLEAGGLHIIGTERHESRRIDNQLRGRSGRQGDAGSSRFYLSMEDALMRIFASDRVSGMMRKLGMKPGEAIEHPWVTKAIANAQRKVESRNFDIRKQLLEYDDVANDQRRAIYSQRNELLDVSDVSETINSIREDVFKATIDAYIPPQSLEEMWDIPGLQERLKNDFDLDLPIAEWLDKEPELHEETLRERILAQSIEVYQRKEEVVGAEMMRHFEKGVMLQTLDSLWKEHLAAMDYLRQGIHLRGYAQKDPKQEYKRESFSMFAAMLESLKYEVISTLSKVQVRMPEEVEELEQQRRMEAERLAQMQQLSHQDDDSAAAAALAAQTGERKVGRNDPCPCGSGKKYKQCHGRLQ
Chain of Sialic acid-binding Ig-like lectin 9 (Homo sapiens) (Q9Y336 whole entry): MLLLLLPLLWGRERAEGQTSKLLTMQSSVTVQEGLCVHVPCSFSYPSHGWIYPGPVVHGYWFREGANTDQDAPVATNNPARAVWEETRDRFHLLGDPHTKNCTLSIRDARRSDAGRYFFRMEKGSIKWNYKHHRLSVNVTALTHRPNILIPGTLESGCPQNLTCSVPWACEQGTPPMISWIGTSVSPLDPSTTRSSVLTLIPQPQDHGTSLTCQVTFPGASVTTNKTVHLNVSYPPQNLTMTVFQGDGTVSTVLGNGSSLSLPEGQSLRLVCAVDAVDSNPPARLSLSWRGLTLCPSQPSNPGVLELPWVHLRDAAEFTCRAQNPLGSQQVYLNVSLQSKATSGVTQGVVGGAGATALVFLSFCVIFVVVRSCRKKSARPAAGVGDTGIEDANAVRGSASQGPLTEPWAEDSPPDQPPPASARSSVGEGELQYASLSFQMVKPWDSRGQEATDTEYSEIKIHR

For the compound `CNS(=O)(=O)c1cc(C(=O)NC2CCOc3ccccc32)cc(C)c1C` (stereo not given), the Percent Effect is -6.38% in experiment [1]; -2.63% in experiment [2]; 13.9% in experiment [3]; -3.37% in experiment [4]; -3.41% in the experiment on Trypanosoma cruzi; -4.73% in experiment [5]. The Percent Effect in experiment [6] was 8.53%; in the experiment filed under Homo sapiens, -0.414%; in [7], 4.25%; in [8], 7.79%; in experiment [9], 7.83%.
For the compound `Cn1ccnc1CN1CCN(Cc2cc(C#N)ccc2F)CC1`, the Percent Effect is -2.4% in experiment [1]; 2.7% in [2]; 1.09% in experiment [3]; -1.18% in [4]; -9.38% with Trypanosoma cruzi; 6.1% in experiment [5]. The Percent Effect worked out at 10.8% in [6]; 20% in the experiment filed under Homo sapiens; 5.94% in [7]; 6.1% in experiment [8]; 3.16% in experiment [9].
With `COc1ccc(CN2CCc3nc(C4CCCCN4C)ncc3C2)cc1` (stereo not given), the Percent Effect in experiment [1] was -0.233%; in experiment [2] it was -8%; in [3], -0.187%; in experiment [4] it was -0.354%; in the experiment on Trypanosoma cruzi, 3.54%; in experiment [5] it was -2.1%. Besides, the Percent Effect in experiment [6] was 28.3%; in the experiment filed under Homo sapiens it was 11.8%; in experiment [7], 21.3%; in experiment [8], 26.9%; in experiment [9], -1.3%.
`CC(=O)N1CCN(C(=O)CCOc2ccc(C(C)C)cc2)CC1`: the Percent Effect in experiment [1] was -2.33%; in experiment [2], 7.89%; in experiment [3], 5.03%; in experiment [4], 10.9%; in the experiment on Trypanosoma cruzi, -2.26%; in [5], 2.3%. Also, the Percent Effect was 14.4% in experiment [6]; 0.908% in the experiment filed under Homo sapiens; 5.39% in experiment [7]; 4.88% in [8]; -1.04% in experiment [9].
Turning to `CN(Cc1cccnc1)CC1CCCN1c1cccnn1` (stereo not given), the Percent Effect in experiment [1] is 4.47%; in [2] it was 18.2%; in experiment [3] it was -2.81%; in [4], -14.9%; in the experiment on Trypanosoma cruzi it was -5.58%; in [5], 0.21%. Moreover, the Percent Effect in [6] is 13.7%; in the experiment listed under Homo sapiens it was 27.4%; in experiment [7] it was 7.62%; in [8], 18.8%; in experiment [9], -18.6%.
Consider `CCn1ncc2c1CCCC2NCC1=Cc2ccccc2OC1` (stereo not given), for which the Percent Effect in experiment [1] is -4.51%; in experiment [2] it was 3.8%; in experiment [3] it was 4.34%; in experiment [4], 0.918%; in the experiment on Trypanosoma cruzi, 1.95%; in experiment [5], -7.1%. Further, the Percent Effect in experiment [6] is 10.1%; in the experiment filed under Homo sapiens it was 13.4%; in experiment [7] it was 4.17%; in experiment [8], 7.59%; in [9], -2%.
For the compound `N#Cc1cn(C2CC2)c(=O)n(CC(O)c2ccccc2F)c1=O` (stereo not given), the Percent Effect in [1] was -3.42%; in experiment [2] it was 21.1%; in [3], -2.46%; in experiment [4], 7.51%; with Trypanosoma cruzi, 6.58%; in experiment [5], -1.15%. The Percent Effect is 10.7% in [6]; 0.878% in the experiment listed under Homo sapiens; 6.37% in [7]; 19.5% in experiment [8]; -13.4% in experiment [9].
Take `Cc1ccc(-c2nnc(SCC(=O)O)n2-c2ccc(C)cc2)cc1`: the Percent Effect is -2.58% in experiment [1]; 13.3% in experiment [2]; 1.28% in experiment [3]; 2.44% in experiment [4]; 3.74% with Trypanosoma cruzi; 1.17% in experiment [5]. Moreover, the Percent Effect was 13.8% in [6]; 28.5% in the experiment listed under Homo sapiens; 6.38% in [7]; -98.7% in experiment [8]; -3.8% in experiment [9].
Take `CO[C@@H]1CC[C@H]2[C@H]1OCCN2C(=O)COc1ccc(F)cc1`: the Percent Effect was 0.9% in experiment [1]; -2.7% in experiment [2]; 12.4% in experiment [3]; 0.225% in [4]; -4.01% in the experiment on Trypanosoma cruzi; 3.5% in [5]. The Percent Effect in experiment [6] is 15.3%; in the experiment listed under Homo sapiens, 3.76%; in experiment [7], 4.32%; in experiment [8], -2.56%; in experiment [9] it was 0.177%.
As to `Cn1ccnc1COc1ccc(CN2CCN(CCO)CC2)cc1`, the Percent Effect is -4.05% in experiment [1]; 20.8% in experiment [2]; -12.5% in experiment [3]; -0.317% in experiment [4]; -3.18% in the experiment with Trypanosoma cruzi; -3.2% in [5]. Further, the Percent Effect was 5.07% in experiment [6]; 29.4% in the experiment listed under Homo sapiens; 10.7% in experiment [7]; 2.44% in experiment [8]; -9.14% in experiment [9].

Source of the values: ChEMBL document CHEMBL3988442, “University of Dundee, Small-Polar-MMV Screening Library” (2021).
